The source of these data is PMC12136788.

The full ranking holds about 5,800 sequences; the median of “enrichment r” is about 0.68, and the highest 2% start at about 11. These entries were drawn from the full list.

T1: UNK ZnF1-6 (called full-length) (human, UniProt Q9C0B0 30-357)
T1 sequence: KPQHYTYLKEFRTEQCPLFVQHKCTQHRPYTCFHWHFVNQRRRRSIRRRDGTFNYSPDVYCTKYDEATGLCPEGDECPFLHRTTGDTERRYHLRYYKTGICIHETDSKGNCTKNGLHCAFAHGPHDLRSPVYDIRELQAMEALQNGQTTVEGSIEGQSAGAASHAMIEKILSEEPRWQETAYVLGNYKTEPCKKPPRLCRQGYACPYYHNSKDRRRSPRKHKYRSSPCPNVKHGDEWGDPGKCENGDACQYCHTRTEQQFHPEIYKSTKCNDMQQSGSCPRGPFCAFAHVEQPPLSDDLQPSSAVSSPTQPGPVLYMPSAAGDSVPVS

B1: chr20:35276351:35277713:-|three_prime_utr|ENSG00000126005|control|control|control (ssRNA)
RNA: GGGAGUUCUACAGUCCGACGAUCCUCCUCUCCCCACGUCCCUGCGUCUCUUACACCCCCUCCCACCCGAGGCUCCCCAGAGAUAGCAGAGAAUUCGAAGAGGUCGCCGGGGACUGGAAAGAAGUCCCGGCAGGGCCGCCUUCGCAACAGAGGAUUGAGCAUCA
B2: chr2:42328916:42329027:+|CDS|ENSG00000143924|unk|FALSE|unique (ssRNA)
RNA: GGGAGUUCUACAGUCCGACGAUCAGAAGGAUCUGAUGGGACAGAUAUCAAUGCACUGGUGCGAUCCCACAAUAGAAAGGUGAUAGCUGUUGCCGAUGACUUUUGUAAAGUCCAUCUGUUUCAGUAUCCCUGCUCCAAAGCAAACAACAGAGGAUUGAGCAUCA
B3: chr1:28742582:28742694:+|CDS|ENSG00000198492|unk|FALSE|bound_elsewhere (ssRNA)
RNA: GGGAGUUCUACAGUCCGACGAUCAGCAACGGAGAGCCCCACUUCCUACCAGAUGCAAUGUUUGGGCAACCAGGAGCCCUAGGUAGCACUCCAUUUCUUGGUCAGCAUGGUUUUAAUUUCUUUCCCAGUGGGAUUGACUUCUCACAACAGAGGAUUGAGCAUCA
B4: chr1:235182574:235182675:-|CDS|ENSG00000054267|unk|FALSE|unique (ssRNA)
RNA: GGGAGUUCUACAGUCCGACGAUCUUUGACCAACAACAGAAAUGAUCUUAUUUCAAAGGAGGAACAGAACAGUUCAUCUUUGCUAGAAGAAAACAAAGUUCAUGCAGAUUUGGUAAUAUCCAAACCAGUGUCAAAAUCUCCAGACAACAGAGGAUUGAGCAUCA
B5: chr14:81473690:81473791:-|3pUTR|ENSG00000071537|msi1|total|mutant (ssRNA)
RNA: GGGAGUUCUACAGUCCGACGAUCCAGUGUUUUGGAAGUAUGCAUGCAGGCCUAUAAAUGAAAAACACAAUUCUUUAUGUGUACCGCAUGUGUAUUAAUGUCUAACUACAUACGCAAAAACUUCCUUUACAGAGGUUCGGACUACAACAGAGGAUUGAGCAUCA
B6: chr3:124966548:124966651:-|3pUTR|ENSG00000173706|unk|FALSE|bound_elsewhere (ssRNA)
RNA: GGGAGUUCUACAGUCCGACGAUCAGGAAGAAUGCAAAGUUCAGUAUUUCAAUACUUUGUAUUUUACUUGAAAUUACCCUUAGUAGCAUCUUUUUUUUCCUGUCUGAAAGCUUUUGUGUGGAUGAGAAGGGACAUUUCAUUUCCCAACAGAGGAUUGAGCAUCA
B7: chr1:225419324:225419425:-|CDS|ENSG00000143815|msi1|FALSE|unique (ssRNA)
RNA: GGGAGUUCUACAGUCCGACGAUCUUACAUAGCAACACAGUAUAGCCUUCGUCCAAGAAGAGAAGAAGUCAAAUUAAAAGAAAUAGAUUCUAAGGAAGAAAAAUACGUUGCAAAAGAACUGGCAGUGAGAACCUUUGAAGUGACCAACAGAGGAUUGAGCAUCA
B8: chr16:18841627:18841728:-|CDS|ENSG00000157106|msi1|FALSE|bound_elsewhere (ssRNA)
RNA: GGGAGUUCUACAGUCCGACGAUCUACAAUUAAUCGCCAAGAAACACCCCGGUUCCAUGCUCGACACUAUUCUGUAACACCACUAGGAACAAGAUCAGGACUAAUCCAGUGGGUAGAUGGAGCCACACCCUUAUUUGGUCUUUACAACAGAGGAUUGAGCAUCA
B9: chr15:65058426:65058617:-|CDS|ENSG00000103710|control|control|control (ssRNA)
RNA: GGGAGUUCUACAGUCCGACGAUCCUGAACUGGGCCCAUGCCUUCCUGGUGGUGUACAGCGUCGACAGCCGCCAGAGCUUUGAUAGCAGCAGCAGCUACCUGGAGCUGCUUGCCUUGCACGCGAAGGAGACACAGCGCAGCAUCCAACAGAGGAUUGAGCAUCA
B10: chr8:28970260:28970371:+|CDS|ENSG00000147421|unk|total|mutant (ssRNA)
RNA: GGGAGUUCUACAGUCCGACGAUCUCUUCCUCUACAGCUACAGCUUCCACACAGACGCAGCAUUCGGGAAUGUCCCCGUCACCCCGCAACAGUUAUGAUACUUCCCCACAGCCUUGCACUACCAAUCAAAAUGGGAGGGAGAAUCAACAGAGGAUUGAGCAUCA
B11: chr1:13148904:13149928:-|three_prime_utr|ENSG00000280267|control|control|control (ssRNA)
RNA: GGGAGUUCUACAGUCCGACGAUCCCUGGACCUGAGUGGCAUCAGACUGACCAAUUACAGUCUUGUGCCUCUCCAAAUUCUCCUAGAAAAAGUUGCAGCCACCCUUGAGUACCUGGAUUUAGAUGACUGUGGCAUCAUAGACUCCAACAGAGGAUUGAGCAUCA
B12: chr14:63372511:63372612:-|3pUTR|ENSG00000154001|unk|total|mutant (ssRNA)
RNA: GGGAGUUCUACAGUCCGACGAUCUGGGGAUGAGGGUGGGAUGGGAAAGGGAUGUAUGGAUGUUAUUGGCAUUUUUAAGUGUUCCGAGUUUUUUGGGGUUUGGGGUGGUUUUUUUUCCUUGUUUUCCUUUUUUCCUUUUAAUUGCAACAGAGGAUUGAGCAUCA
B13: chr5:74627411:74627511:-|3pUTR|ENSG00000171617|msi1_unk|total|mutant (ssRNA)
RNA: GGGAGUUCUACAGUCCGACGAUCUUUGUAAAACUGUUAUUUUUUUUUUUUUCACAAUGUGAAACUGAAGGUCAAUAAAUUAUCCGAGAUUUUCUCUUCAUUAUGUGUGUGGGUCUUCAUUUGAAUAAGACACAAUUUGAGGCACAACAGAGGAUUGAGCAUCA
B14: chr10:68442948:68443070:-|CDS|ENSG00000138346|unk|total|mutant (ssRNA)
RNA: GGGAGUUCUACAGUCCGACGAUCCCCAAUUGUGAUGCUGCCCAAAACCGAAGAAGAAACCCAGCAUCUGAAGCAAACACACUCCGAAUAUUUCAGCCUUUGGUGUCUAAUGUUAACCCUGGAGUCACAAUCGAAGGAUAAUAACAACAGAGGAUUGAGCAUCA
B15: ENSG00000127995:stop:overlap|stop_codon|ENSG00000127995|stop_codon|NA|stop_codon (ssRNA)
RNA: GGGAGUUCUACAGUCCGACGAUCUAGCUGCAUUUUUUUGUGGACUCCUCAUCUUAUCAUCCAUUCAAGAUAAAUCAAAACAUUAGGUUCCAAAAAUUCUAAAAAACCUAAACUCUUCAGGCUACCUUUGUGUGUCUCUAGAAGCAACAGAGGAUUGAGCAUCA
B16: chr12:13219749:13219850:+|3pUTR|ENSG00000134531|unk|total|mutant (ssRNA)
RNA: GGGAGUUCUACAGUCCGACGAUCACAACAGUGGAUGGGGAGGAAGAACAGACUUUUGAGCUCUUCCCAAUACCGGAAUGUGUCCGUUCUAAAAAUUUUCUUAAGUUGUUUGCUUGGAACUCAGAGUAUAUUUUUCCAUACGAACAACAGAGGAUUGAGCAUCA
B17: chr10:128098466:128098636:-|3pUTR|ENSG00000148773|msi1|total|mutant (ssRNA)
RNA: GGGAGUUCUACAGUCCGACGAUCUCCUUUCCUUUCUGAAAAUAAAGUUUUGUGCUUUGGAGAAUGACUCGUGAGCACAUCUUCCGGGACCAAGAGUGACUUUCUGUAAGGAGUGACUCGUGGCUUGCCUUGGUCUCUUGGGAACAACAGAGGAUUGAGCAUCA
B18: chr7:137014887:137014989:+|CDS|ENSG00000181072|unk|total|mutant (ssRNA)
RNA: GGGAGUUCUACAGUCCGACGAUCGCUACUUGGCUACUGAUCCGAGAACGCAAAAUGAAUAACUCAACAAACUCCUCUAACAACCGCCUGGCUCUUACAAGUCCUUAUAAGACAUUUGAAGUGGUGUUUAUUGUCCUGGUGGCUCAACAGAGGAUUGAGCAUCA
B19: chr17:8173470:8173636:-|3pUTR|ENSG00000179029|msi1|total|mutant (ssRNA)
RNA: GGGAGUUCUACAGUCCGACGAUCUGUUUGUCUGUAUCGUCAGGUGGGAUAAUCCUUACCUGUUCCUCCUCCGGAGGGCAGAUCCGAACAUGAUGAUUGGAGAUGCAUGAAACGUGAUUAACGUCUCUGCGUAAUCAGGACUUGCAACAGAGGAUUGAGCAUCA
B20: ENSG00000124766:be:win_3601|3pUTR|ENSG00000124766|bound_else_gene|NA|bound_elsewhere_windowed (ssRNA)
RNA: GGGAGUUCUACAGUCCGACGAUCUGUACUGCGUUUUUCAUUCUUGUAUUUGACUAUUUAAUCCUUUCUACUUGUCGCUAAAUAUAAUUGUUUUAGUCUUAUGGCAUGAUGAUAGCAUAUGUGUUCAGGUUUAUAGCUGUUGUGCAACAGAGGAUUGAGCAUCA
B21: ENSG00000198589:be:win_7751|CDS|ENSG00000198589|bound_else_gene|NA|bound_elsewhere_windowed (ssRNA)
RNA: GGGAGUUCUACAGUCCGACGAUCAAGUGCAUUCCCAGUGCUUUGUCAUCACUUCAGACAACCGCUAUAUUCUCGUCUGUGGCUUCUGGGAUAAAAGUUUCAGAGUCUAUUCUACAGACACAGGAAGAUUGAUCCAAGUGGUGUCAACAGAGGAUUGAGCAUCA
B22: ENSG00000198589:be:win_2051|CDS|ENSG00000198589|bound_else_gene|NA|bound_elsewhere_windowed (ssRNA)
RNA: GGGAGUUCUACAGUCCGACGAUCUACUGACUAUGCAUGAGGAUGACAAUCUAAUGGAUGUCCUACAGCUGCUUGUUGCAUUAAUGUCAGAACACCCUAACUCUAUGAUUCCUGCUUUUGACCAAAGGAAUGGGUUACGUGUUACAACAGAGGAUUGAGCAUCA
B23: chr17:42842016:42842117:+|3pUTR|ENSG00000131467|msi1|FALSE|unique (ssRNA)
RNA: GGGAGUUCUACAGUCCGACGAUCUUACUGUUUCUUUCCUCUGUGGGGCAUUGGAUCCUCCCACAGUUGCCCUGGUGAUGACUUAGGGCUUCCCAUCUGUGUACAUCCCACUUUGAAUCUUGAUCGUGACAAGAAAUACCUUAGCAACAGAGGAUUGAGCAUCA
B24: chr6:132296306:132296407:-|3pUTR|ENSG00000079931|msi1|FALSE|unique (ssRNA)
RNA: GGGAGUUCUACAGUCCGACGAUCAUGGGAAACAUAGAAAUGGUAUGUAUUAAUAACUGAUCAUAGGCUGAGGAGAAAAAAUGUAGCUGGCUGCAAACCCAGUGCUGUGAGGUGACUUAUAUGAGGUUCCAGAUCAAAGACAGGCAACAGAGGAUUGAGCAUCA
B25: chr2:69942770:69942871:+|3pUTR|ENSG00000059728|unk|total|mutant (ssRNA)
RNA: GGGAGUUCUACAGUCCGACGAUCUGUUUCCAGAUGUUUCUUUAUGUAAAUAUGACGCCAAUGUAAAUCCUGUGUCAAGAUCACCGAGAAUGGUGCUUUUUACUACAGUCCGCACAUGCAUUUUCCGAAACUACUACAUGUUUUCAACAGAGGAUUGAGCAUCA
B26: ENSG00000107863:be:win_51|CDS|ENSG00000107863|bound_else_gene|NA|bound_elsewhere_windowed (ssRNA)
RNA: GGGAGUUCUACAGUCCGACGAUCCAAGGCCUGCGAGGUCUCAAAAAAUAAAGAUGGAAAAGAACAAAGUGAAACUGUAUCACUGUCUGAAGAUGAAACAUUCUCCUGGCCAGGUCCCAAAACAGUUACGUUGAAAAGAACAUCCAACAGAGGAUUGAGCAUCA

The target in the assay is T1, UNK ZnF1-6 (called full-length). The experiment in a line: nsRBNS (natural sequence RNA bind-n-seq); RBNS binding buffer (assumed for nsRBNS): 25 mM Tris pH 7.5, 150 mM KCl, 3 mM MgCl2, 0.01% Triton X-100, 500 ug/ml BSA, 20 U/ml SUPERase-In, 4 C; UNK is unkempt and MSI1 is Musashi-1; names of the RNAs are library labels; protein concentration not given here; high values mean tight binding.
B1 gave a binding signal of 0.869 enrichment R.
The figure for B2 is 0.424 enrichment R; for B3 it is 0.665 enrichment R; for B4 it is 0.258 enrichment R.
The figure for B5 is 0.563 enrichment R; for B6 it is 1.1 enrichment R.
For the molecule B7, the binding signal was found to be 0.538 enrichment R.
In the case of B8 it was 0.869 enrichment R.
Molecule B9 displayed a binding signal of 0.597 enrichment R.
In the case of B10 it was 0.625 enrichment R; in that of B11, 0.577 enrichment R.
In the case of B12 it was 1.7 enrichment R.
In the case of B13 it was 0.75 enrichment R; in that of B14, 0.471 enrichment R.
For B15, the binding signal is 0.828 enrichment R.
With B16, the binding signal was 0.58 enrichment R.
The figure for B17 is 0.483 enrichment R.
The figure for B18 is 0.461 enrichment R; for B19 it is 0.686 enrichment R; for B20 it is 0.795 enrichment R.
On to B21, for which the binding signal worked out at 0.285 enrichment R.
The figure for B22 is 0.35 enrichment R; for B23 it is 0.557 enrichment R; for B24 it is 0.863 enrichment R.
In the case of B25 it was 0.355 enrichment R; in that of B26, 0.505 enrichment R.
